29 compounds from PubChem BioAssay (NCI) can be followed below.

Each structure is given as a SMILES string. About 83,000 compounds went through this panel and 20% of them were active in at least one assay; those are over-represented in the sample as a whole.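 Results are percent growth after 48 hours of single-concentration exposure. 100 means growth as in untreated cells, lower positive values show inhibition; negative values down to -100 show cell death.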 Values without a mark were called inactive. The source made the active and inactive calls. How the source made its calls: active means growth percent below 10; inactive means the rest.

Holding throughout (assay): NCI-60 one-dose screen, 48 h (100 = growth as untreated, 0 = no growth, -100 = all killed)
What all share (conditions): 10 µM unless noted

Assay [1] has as its system DU-145 prostate.
Assay [2] concerns MALME-3M melanoma.
The subject of assay [3] is MDA-MB-231 breast.
Assay [4] relates to RXF 393 renal.
Assay [5] relates to SF-268 CNS.
In assay [6] the test system is SF-295 CNS.
Assay [7] has as its system SF-539 CNS.
The subject of assay [8] is UACC-257 melanoma.
The test system of assay [9] is M14 melanoma.
The test system of assay [10] is K-562 leukemia.

With `O=[N+]([O-])c1ccc2c(c1)Cc1cc(F)ccc1-2`, the growth in [1] is 114%; in assay [2], 109%; in [3], 112%; in [4], 103%; in [5], 111%; in assay [6], 96.5%. The growth in assay [7] was 109%; in assay [8], 87.1%; in assay [9] it was 110%.
Regarding `CCOc1nc(-c2ccccc2)cc2c(O)c(C(=O)O)[nH]c(=O)c12`, the growth is 101% in assay [1]; 112% in assay [10]; 104% in assay [3]; -10.5% (active) in [4]; 99.2% in [5]; 104% in assay [6]. In addition, the growth was 94.6% in assay [7], 60.7% in assay [8] and 102% in assay [9].
Regarding `O=C(COc1cccc(/C=C2\COc3ccc(Cl)cc3C2=O)c1)c1ccc(Cl)cc1`, the growth in assay [1] was 124%; in assay [10], 13.1%; in assay [2], 77.5%; in [3], 67.8%; in assay [5], 94.4%; in [6] it was 120%. Moreover, the growth in [7] was 87%; in [8], 104%; in assay [9], 82.4%.
Consider `N#Cc1nnn(-c2ccc(S(N)(=O)=O)cc2)c1NC(=O)CCl`, for which the growth was 107% in [1]; 102% in [2]; 102% in assay [3]; 109% in assay [4]; 97.6% in [5]; 98.2% in assay [6]. Besides, the results for the growth in assay [7], in [8] and in assay [9] were 98.8%, 89% and 95.4%, respectively.
Take `CC[C@@H]1O[C@H](O[C@@H](c2cnc[nH]2)[C@H](NC(=O)c2nc([C@H](CC(N)=O)NC[C@@H](N)C(N)=O)nc(N)c2C)C(=O)N[C@H](C)[C@H](O)[C@H](C)C(=O)N[C@@H](C(=O)NCCc2nc(-c3nc(C(=O)NCCCCN=C(N)N)cs3)cs2)[C@@H](C)O)[C@H](O[C@@H]2O[C@H](CO)[C@H](O)[C@H](OC(N)=O)[C@@H]2O)[C@H](C)[C@@H]1C`: the growth in assay [1] was 49.4%; in assay [10], 82%; in [2], 45%; in [3], 88.7%; in assay [5] it was 23.1%; in [8], 70.9%. For the same compound, in assay [9], the growth was 39.2%.
As for `CCCCC/C(C=C(C#N)C#N)=C/c1ccccc1`, the growth in [1] was 71.3%; in assay [10], 42.2%; in assay [2], 95.4%; in assay [3], 77.7%; in [5], 81.7%; in [6], 84.4%. In addition, the growth is 92.3% in assay [7], 54% in assay [8] and 73% in [9].
For `Cc1cc(N2CCCCC2)nc(NC2CCCC(Nc3ccnc4cc(Cl)ccc34)C2)n1` (stereo unspecified), the growth in assay [1] was 1.31% (active); in [2], -86% (active); in assay [3], -89.8% (active); in assay [4], -81.2% (active); in assay [5], -59.6% (active); in assay [6], -76.7% (active). In addition, the growth in assay [7] is -92.8% (active); in assay [8] it was -90.9% (active); in assay [9], -86.5% (active).
`COc1cc(C(=O)/C=C/c2cccnc2Nc2ccc(Cl)cc2)cc(OC)c1OC`: the growth was -59.2% (active) in assay [1]; -48.1% (active) in assay [2]; -50.7% (active) in assay [3]; -85.7% (active) in [4]; -87.7% (active) in assay [5]; 7.32% (active) in assay [6]. In addition, the figures for the growth in assay [7], in [8] and in [9] were -80.2% (active), -63.5% (active) and -47.4% (active), respectively.
In the case of `C=C1C(=O)O[C@H]2[C@H]1CC/C(C=Nc1ccc(C(F)(F)F)cc1N)=C\CC[C@@]1(C)O[C@@H]21`, the growth is 17.4% in assay [1]; -13.3% (active) in assay [2]; -26.4% (active) in assay [3]; -35.5% (active) in assay [4]; 23.7% in assay [5]; 45.4% in [6]. Besides, the growth in assay [7] was -7.2% (active); in [8], 13%; in [9], 5.33% (active).
Take `CS(=O)(=O)c1ccc(-n2nc(-c3ccc(Br)cc3)c3ccccc3c2=O)cc1`: the growth in assay [1] was 99.2%; in assay [10] it was 90.9%; in [3], 90.1%; in assay [4] it was 97.1%; in [5], 95%; in assay [6], 94%. The figures for the growth in assay [7], in assay [8] and in assay [9] were 96.2%, 97.3% and 107%, respectively.
On to `O=[N+]([O-])c1ccccc1/C=N\NC(=S)N/N=C/c1ccccc1[N+](=O)[O-]`, for which the growth in assay [1] was 62.1%; in assay [2] it was 19%; in assay [3] it was 83%; in [4] it was 76.3%; in assay [5], 41%; in assay [6], 29.8%. The results for the growth in [7], in assay [8] and in assay [9] were 56.3%, 83.2% and 37.6%, respectively.
On to `COc1ccccc1Nc1nc(-c2cc3cccc(C(F)(F)F)c3oc2=O)cs1`, for which the growth in assay [1] was 7% (active); in [2], 78.2%; in assay [3], 19.1%; in [4], 26.7%; in assay [5] it was 26.2%; in [6] it was 3.82% (active). Besides, the growth is -32.9% (active) in [7], 57.1% in [8] and 13.5% in assay [9].
Take `COc1nc2c(c(=O)n1C)CN(Cc1ccccc1)C=N2`: the growth is 114% in assay [1]; 93.2% in assay [10]; 119% in assay [3]; 109% in [4]; 106% in assay [5]; 109% in assay [6]. For the same compound, the growth is 116% in [7], 94.9% in [8] and 101% in [9].
Regarding `CC(=O)c1cc2c(N)c(C(=O)Nc3cccc(F)c3C)sc2nc1C`, the growth is 99.1% in [1]; 94% in [2]; 82.1% in assay [3]; 96.6% in assay [4]; 94.3% in assay [5]; 82.4% in assay [6]. Besides, the growth is 93.5% in [7] and 74.5% in [8].
For `COc1ccc(SC2c3ccc(C)cc3Oc3nc(N)c(C#N)c(N)c32)cc1` (stereo unspecified), the growth in [1] was -88.3% (active); in assay [2] it was -87.6% (active); in [3], -86.5% (active); in [4], -69.2% (active); in [5], 2.01% (active); in assay [6], 44.8%. Also, the growth in assay [7] is -75.4% (active); in [8], -74.8% (active).
With `O=C(/C=C/c1ccc(C(F)(F)F)cc1)Nc1ccc(C=C2c3ccccc3C(=O)c3ccccc32)cc1`, the growth in [1] is 72.4%; in assay [2], 76.6%; in assay [3], 77.3%; in [4] it was 68.4%; in [5], 67.3%; in [6], 59.2%. Also, the growth in assay [7] was 83.5%; in [8] it was 35.1%.
As to `O=C(COc1ccc(/C=C2\CSc3ccccc3C2=O)cc1)Nc1nccs1`, the growth was 130% in assay [1]; -14.2% (active) in assay [10]; 77.8% in [2]; 95.6% in assay [3]; 99.6% in [5]; 118% in assay [6]. Further, the growth in [7] was 111%; in assay [8], 97.3%.
As to `COc1ccc(Nc2cc(C)nc(N3CCN(c4ccnc5cc(Cl)ccc45)CC3)n2)cc1`, the growth in assay [1] was 58%; in assay [10] it was 10.1%; in assay [3], 17.7%; in assay [4] it was 51.4%; in [5], 52.6%; in [6], 15.9%. Besides, the figures for the growth in assay [7], in assay [8] and in [9] were 54.7%, 62.6% and 27.3%, respectively.
Consider `Cc1cc(N2CCSCC2)nc(NC2CCCC(Nc3ccnc4cc(Cl)ccc34)C2)n1` (stereo unspecified), for which the growth in assay [1] is 19.7%; in assay [2], -86.1% (active); in [3], -75.7% (active); in assay [4], -73.7% (active); in assay [5], -39.9% (active); in assay [6], -78.6% (active). Moreover, the growth in assay [7] was -93.1% (active); in assay [8], -79.3% (active); in [9], -88.5% (active).
Regarding `Clc1ccc2c(NCCNc3nc(N4CCOCC4)nc4ccccc34)ccnc2c1`, the growth was 29.9% in [1]; -50.9% (active) in assay [2]; -56% (active) in assay [3]; -39.4% (active) in assay [4]; 11.5% in assay [5]; -83% (active) in [6]. Besides, the figures for the growth in assay [7], in [8] and in [9] were -80.2% (active), 90.5% and -65.5% (active), respectively.
For `COc1ccc(Nc2c3c4c(cccc4[nH]c2=O)C(=O)c2ccccc2-3)cc1`, the growth in assay [1] is -20.9% (active); in [10] it was -19% (active); in assay [2], 41.1%; in [3], -20.5% (active); in [5], 21.4%; in assay [6] it was -52.4% (active). Also, the growth is -31.3% (active) in [7] and 64.1% in assay [8].
Turning to `O=C(Cn1cccc(Nc2ccccc2)c1=O)Nc1ccccc1`, the growth was 111% in assay [1]; 108% in assay [10]; 108% in assay [3]; 100% in assay [4]; 107% in [5]; 106% in [6]. Further, the figures for the growth in assay [7], in assay [8] and in [9] were 97.1%, 99.6% and 102%, respectively.
For `CN1C(=O)C2(SCC(C(=O)NCc3ccccc3)N2C(=O)C2CCCCC2)c2ccccc21` (stereo unspecified), the growth in assay [1] was 98%; in assay [2], 94.1%; in assay [3], 117%; in assay [4] it was 119%; in [5], 83.3%; in [6] it was 100%. In addition, the growth in [7] was 123%; in [8], 106%; in assay [9], 87.3%.
Turning to `CC(=O)OC[C@H]1O[C@H](OC(C)=O)[C@H](NC(=O)/C=C/CCl)[C@@H](OC(C)=O)[C@@H]1OC(C)=O`, the growth is 93.2% in [1]; 83.2% in assay [2]; 46.3% in [3]; 75.2% in assay [4]; 89.3% in [5]; 87.5% in [6]. For the same compound, the growth in assay [7] was 65.6%; in [8], 64%; in [9], 87.5%.
Take `CC(=O)c1cc2c(N)c(C(=O)Nc3ccccc3)sc2nc1C`: the growth in assay [1] was 75.5%; in [2], 89.2%; in assay [3], 85.1%; in assay [4], 85.1%; in assay [5], 93.1%; in assay [6], 64.2%. Moreover, the growth in [7] is 72.5%; in assay [8], 68.4%.
`CC/C=C\C[C@H](O)C/C=C1/C(=O)C=C[C@@]1(C)C/C=C\CCCC(=O)OC`: the growth in assay [1] was 112%; in [2], 101%; in [3] it was 104%; in assay [4], 115%; in assay [5] it was 106%; in assay [6], 107%. The growth is 93.6% in [7] and 87.1% in assay [8].
As for `OCCNc1nccc(N2CCN(c3ccnc4cc(Cl)ccc34)CC2)n1`, the growth in assay [1] is 98.8%; in [10], 24.2%; in [3], 54.9%; in assay [4], 77.1%; in [5], 82.7%; in [6] it was 58%. The values for the growth in [7], in [8] and in [9] were 79.6%, 84% and 68.7%, respectively.
For `N#Cc1c(N)n(CCNC(=O)c2ccccc2)c2nc3ccccc3nc12`, the growth in [1] was 134%; in [10] it was 87.8%; in assay [2], 120%; in assay [3], 112%; in [5] it was 106%; in assay [6], 121%. Moreover, the growth in assay [7] is 121%; in assay [8], 97.9%; in [9], 112%.
Regarding `C/C1=C\CC[C@@]2(C)O[C@H]2[C@H]2OC(=O)C(CN3CCN(CC4C(=O)O[C@H]5[C@H]4CC/C(C)=C/CC[C@@]4(C)O[C@@H]54)CC3)[C@@H]2CC1` (stereo partly specified), the growth was 60.6% in [1]; 101% in [2]; 87.1% in [3]; 94.6% in assay [4]; 104% in assay [5]; 103% in assay [6]. Also, the growth in assay [7] is 90.5%; in [8], 83.5%.
